Assay results reported in PubChem BioAssay (NCI).
Compounds without any hit were thinned out: in the full panel of roughly 79,000, 15% have a hit. The source made the active and inactive calls. Cut-off read from the data, not from the text of the source: active = growth inhibition above about 70%; inactive = the rest.

Experiment: NCI Yeast Anticancer Drug Screen. Data for the rad50EPP+ strain (AID 151);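 note: 0% = growth of vehicle-treated control cultures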
Settings: S. cerevisiae rad50 mutant strain, hits give high values
Description: Growth inhibition of yeast strains with defined genetic alterations is measured as a screen for potential anti-cancer activity. Selected strains with alterations in DNA damage repair or cell cycle control were exposed to compounds and growth inhibition was measured relative to vehicle treated controls. The strain used in this assay is rad50EPP+

Measured: growth inhibition

CN(C)CC1=Nc2cccc3cccc(c23)N1
inactive: at 1.2 µM -2% | at 3.7 µM -3% | at 11.0 µM -2% | at 33.0 µM -8% | at 100.0 µM 13%

O=C(O)/C=C\C(=O)Nc1ccc2c(c1)Cc1cc(Cl)ccc1-2
inactive: at 1.2 µM -3% | at 3.7 µM 8% | at 11.0 µM 14% | at 33.0 µM 28%
active: at 100.0 µM 81%

COc1ccc2nc(CCc3ccccc3)ccc2c1
inactive: at 1.2 µM -7% | at 3.7 µM -9% | at 11.0 µM 11% | at 33.0 µM 26% | at 100.0 µM 34%

Brc1ccc(B2Nc3ccccc3N2)cc1
inactive: at 1.2 µM 10% | at 3.7 µM 19% | at 11.0 µM 29% | at 33.0 µM 34% | at 100.0 µM 42%

COc1cccc(/C=C2\S/C(=N/Nc3nc(-c4ccc([N+](=O)[O-])cc4)cs3)NC2=O)c1O
inactive: at 1.2 µM 33% | at 3.7 µM 63%
active: at 11.0 µM 89% | at 33.0 µM 96% | at 100.0 µM 94%

COC(=O)C1=C(C(=O)OC)CC(n2nnc(C(=O)OC)c2C(=O)OC)=CC1
inactive: at 1.2 µM -2% | at 3.7 µM -2% | at 11.0 µM -3% | at 33.0 µM -3% | at 100.0 µM 1%

CCCCCc1c(CCCC)c(=O)[nH]c2cc(CNCC(OC)OC)ccc12
active: at 100.0 µM 93%
inactive: at 1.2 µM -8% | at 3.7 µM -9% | at 11.0 µM 3% | at 33.0 µM 10%

O=C1C[C@H]2[C@H](c3ccc(Br)cc3)[C@H]3C(=O)c4ccccc4NC(=O)[C@@H]3[C@@]2(O)c2ccccc2N1
inactive: at 1.2 µM 0% | at 3.7 µM 2% | at 11.0 µM 3% | at 33.0 µM 3% | at 100.0 µM 3%
